Screening results as filed in PubChem BioAssay.
Shown are actives, neighbours in structure and some others; about 2.9% of the full set was active somewhere.
PLC-gamma1 inh = PLC-gamma1 enzyme inhibitors, primary screen, biochemical, fluorescence, purified enzyme; fluorogenic substrate; AID 720700, 2013; 1-phosphatidylinositol 4,5-bisphosphate phosphodiesterase gamma-1 (Homo sapiens), P19174; inhibition, % at 12.2 µM; actives 0.84% (n = 370,000); in the data active = inhibition above about 9.5%
proKLK7 act = proKLK7 zymogen activators, primary screen, biochemical, fluorescence intensity; Kallikrein-7 (Homo sapiens), P49862; purified proKLK7, EDANS-DABCYL substrate fluorescence; 100% is mature enzyme control, 0% vehicle; activation, % at 7 µM; actives 0.9% (n = 370,000);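 active = activation above the mean of all tested compounds plus 3 SD, computed per campaign excluding outliers beyond control limits, cut at about 13% in these data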
ADAM10 inh = human ADAM10 inhibitors, primary screen, biochemical, QFRET, HTS | Disintegrin and metalloproteinase domain-containing protein 10 (Homo sapiens), O14672 | recombinant ADAM10, EDANS/DABCYL FRET peptide cleavage, 3 h | inhibition, % at 7 µM | actives 0.62% (n = 370,000);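 active = inhibition above a per-campaign cutoff equal to the mean of compounds falling between control-based bounds plus 3 SD, cut at about 20% in these data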;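 note: 0% = DMSO wells while the 100% control is not disclosed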
Target sequence (O14672 214-748 limits assumed): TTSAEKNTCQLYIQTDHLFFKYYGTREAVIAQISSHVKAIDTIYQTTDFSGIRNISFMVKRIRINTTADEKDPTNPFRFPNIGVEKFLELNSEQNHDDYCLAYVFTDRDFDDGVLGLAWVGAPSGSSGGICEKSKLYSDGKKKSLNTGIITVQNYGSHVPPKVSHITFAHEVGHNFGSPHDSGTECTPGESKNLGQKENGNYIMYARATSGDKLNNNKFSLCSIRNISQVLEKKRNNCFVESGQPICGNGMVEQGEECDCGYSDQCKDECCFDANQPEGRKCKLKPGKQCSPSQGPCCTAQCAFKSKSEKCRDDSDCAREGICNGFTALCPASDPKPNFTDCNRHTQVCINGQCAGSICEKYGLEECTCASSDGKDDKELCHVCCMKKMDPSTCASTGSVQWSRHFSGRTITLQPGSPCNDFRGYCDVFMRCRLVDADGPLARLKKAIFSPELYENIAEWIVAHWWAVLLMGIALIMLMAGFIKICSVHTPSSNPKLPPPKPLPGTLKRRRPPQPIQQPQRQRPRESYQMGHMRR
ADAM17 inh = ADAM17 inhibitors, primary screen, biochemical, QFRET | Disintegrin and metalloproteinase domain-containing protein 17 (Homo sapiens), P78536 | recombinant ADAM17, EDANS/DABCYL FRET peptide cleavage | inhibition, % at 6.95 µM | actives 0.83% (n = 370,000) | AID 720648, 2013;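 active = inhibition above the mean of compounds lying between control limits plus 3 SD, set per campaign, cut at about 8.5% in these data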;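 note: 0% = DMSO-only wells as the low control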
PLCb3 inh = human PLC-beta3 inhibitors, primary screen, biochemical, fluorescence; 1-phosphatidylinositol 4,5-bisphosphate phosphodiesterase beta-3 (Homo sapiens), Q01970; Purified PLC-beta3, fluorogenic substrate; inhibition, % at 12.2 µM; actives 0.18% (n = 370,000);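 note: 0% = median of compound wells on plate and 100% = full blocker control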
PLCgamma1 ctr = PLC-gamma1 enzyme inhibitors, counter-screen for PLC-beta3 inhibitor project, biochemical, fluorescence; purified PLC-gamma1, fluorogenic substrate; actives 3.1% (n = 3,300); shares compounds with PLC-gamma1 inh; inhibition, % at 12.3 µM; in the data active = inhibition above about 9.5%
PLCbeta3 conf = PLC-beta3 inhibitor confirmation, biochemical, fluorescence, purified enzyme; shares compounds with PLC-gamma1 inh; fluorogenic substrate fluorescence; inhibition, % at 12.3 µM; actives 1% (n = 3,300)
An asterisk follows results filed as active; i = inactive; nt = not tested or not shown. Cut-off read from the data, not from the text of the source, unless noted: active = inhibition above about 11%; inactive = the rest.

SMILES	PLC-gamma1 inh	proKLK7 act	ADAM10 inh	ADAM17 inh	PLCb3 inh	PLCgamma1 ctr	PLCbeta3 conf
O=C(N/N=C/c1ccc(OC(=O)c2ccccc2)cc1)c1cccc(O)c1	13.1*	-0.1	6.3	-1.1	17.9*	10.6*	15.3*
COc1ccc(OC)c(S(=O)(=O)Nc2cc(C(=O)O)ccc2N2CC3CC(C2)c2cccc(=O)n2C3)c1 (stereo unspecified)	-0.2	0.4	-8.3	-0.1	-6.5	nt	nt
CCCCN1CNC(=S)N(c2ccccc2OCC)C1	11.2*	0.1	1.1	0.2	2.5	0.9	4.0
O=C(CCS(=O)(=O)c1cccs1)Nc1ccc(C(=O)NCc2cccs2)cc1	5.5	-1.5	-13.0	-5.3	-1.8	nt	nt
CCOP(=O)(OCC)C(Nc1cccc(C(F)(F)F)c1)c1ccc(Br)cc1 (stereo unspecified)	8.0	-0.5	14.3	8.5	11.5*	-7.9	-9.2
NC(c1csc(Nc2ncccn2)n1)c1ccccc1Cl (stereo unspecified)	11.8*	-0.2	-0.3	3.1	10.5	-8.0	0.2
Cc1cc(NC(=O)CSc2nnc(-c3cccs3)n2N)no1	9.9*	-0.1	-0.3	1.7	2.6	-3.3	-6.1
CCCCC(CC)C(=O)Nc1ccccc1C(=O)NC(C)C (stereo unspecified)	0.2	-0.2	4.4	3.5	4.3	nt	nt
CC1=NN(c2ccccc2)C(=O)C1	23.8*	-0.6	7.8	1.1	10.2	7.3	7.6
CC(=O)c1ccc(NC(=O)NC2CCCCN(Cc3cccc(Cl)c3)C2=O)cc1 (stereo unspecified)	11.3*	0.1	10.6	6.5	6.6	-0.3	-0.8
CCOc1ccc(S(=O)(=O)Nc2cc(Cl)ccc2O)cc1	13.2*	0.3	16.5	3.1	0.2	-2.0	-3.5
COC(CNC(=O)[C@H](Cc1ccccc1)NC1(C(=O)NC2CCCCC2)CCCC1)OC	9.8*	nt	3.0	2.4	10.0	-1.3	-0.1
Cc1ccc(S(=O)(=O)N2CCCC(C(=O)Nc3c(C)n(C)n(-c4ccccc4)c3=O)C2)cc1 (stereo unspecified)	1.5	-0.4	0.5	-0.1	2.2	nt	nt
C=C(C)c1ccccc1NC(=O)CCN1C(=O)c2ccccc2S1(=O)=O	9.6*	-0.2	14.7	2.2	1.1	-0.8	2.1
COc1ccc(S(=O)(=O)NN(C)C)cc1N(C)S(=O)(=O)c1ccc(Cl)cc1	2.0	0.0	-1.1	1.3	-2.4	nt	nt
COc1ccc(Br)c(-c2nc(CS(=O)(=O)c3ccc(F)cc3)no2)c1	-2.2	0.8	4.0	-0.5	-12.0	nt	nt
Cc1ccc(SCC(=O)NCC2CCCO2)cc1 (stereo unspecified)	11.2*	-0.2	1.6	2.3	2.9	-2.8	-1.0
O=C(Nc1ccc2ccccc2c1)NC1CCCCN(Cc2cccc(Cl)c2)C1=O (stereo unspecified)	0.2	0.1	9.1	0.9	-0.2	nt	nt
CC1(C(=O)NC2CCCCCCC2)CCC(=O)N1Cc1ccco1 (stereo unspecified)	9.8*	0.4	-6.6	3.9	-0.3	-8.7	-3.2
COc1ccc(S(=O)(=O)NCCC(C)C)cc1OC	2.0	0.0	-2.2	-1.1	2.8	nt	nt
O=C(Nc1cccc(S(=O)(=O)c2cccc(NC(=O)c3ccco3)c2)c1)c1ccco1	14.9*	-0.3	0.6	0.3	9.8	-11.6	-7.8
COc1ccc(C(=O)Nc2ccc(C)c(S(=O)(=O)N3CCCCCC3)c2)cc1	11.1*	0.2	11.9	3.8	5.4	5.3	5.8
CC(C)c1onc(C(=O)N2CCCCCC2)c1[N+](=O)[O-]	15.1*	-0.1	9.1	5.7	4.2	-3.4	-1.4
CC(OC(=O)c1ccc([N+](=O)[O-])o1)C(=O)NC1CCCCC1C (stereo unspecified)	-5.7	-0.3	-3.6	1.9	-12.1	nt	nt
COc1ccc(N(CC(=O)NCc2ccccc2)S(C)(=O)=O)cc1	-1.3	-0.3	1.4	-0.4	3.5	nt	nt
SMILES	PLC-gamma1 inh	proKLK7 act	ADAM10 inh	ADAM17 inh	PLCb3 inh	PLCgamma1 ctr	PLCbeta3 conf
CC1(C)CC(C2N3CC4(C)CN2CC(C)(C3)C4=O)CCO1 (stereo unspecified)	12.9*	-0.2	0.2	3.5	0.5	-6.3	-1.9
O=S1(=O)CC(c2ccccc2)=NN=C(c2ccccc2)C1	9.5	-0.2	2.6	6.7	10.8*	-1.4	-4.3
Cc1ccc(-c2nnc(N3CCN(C(=O)COc4ccccc4)CC3)c3ccccc23)cc1	0.5	0.3	-0.3	-3.0	4.1	nt	nt
Nc1ccc(C(CC(=O)O)n2cccc2)cc1 (stereo unspecified)	26.2*	0.1	-1.6	4.2	14.3*	-4.1	-2.6
COc1cc(CC(=O)NCCc2ccc(OCc3ccccc3)cc2)c([N+](=O)[O-])cc1OC	1.4	-0.1	3.8	-1.6	3.6	nt	nt
COc1ccccc1CCn1cnc(-c2ccccc2F)c1CC(C)C	11.2*	0.3	10.5	5.9	5.3	-7.3	-4.7
COc1cc2[nH]c(C(=O)N(C)C3CCS(=O)(=O)C3)cc2c(OC)c1OC (stereo unspecified)	-27.2	0.6	-17.3	-4.6	-46.0	nt	nt
COc1cc(OC)c(-c2nc3ccccc3s2)cc1OC	-386.0	-46.2	i	i	-486.7	nt	nt
O=C(Nc1ccc(F)cc1)Nc1c(-c2ccccc2)nc2ncccn12	-440.2	8.4	-309.4	-95.5	i	nt	nt
COc1ccc(CCNC(=O)c2ccc(OC)c(OC)c2)cc1OC	-1.3	-0.4	1.1	-2.0	-1.6	nt	nt
CCc1ccc(N2C(=O)CN(Cc3ccccc3)C2=S)cc1	-0.3	-0.7	2.9	1.1	0.1	nt	nt
COC(=O)c1sccc1S(=O)(=O)Nc1ccc(N2CCCCC2)cc1	9.6*	0.2	19.4	-2.6	-3.3	-5.0	-3.3
Cc1cccc(NC(=O)N2CCCC2C(=O)NCc2cccs2)c1 (stereo unspecified)	11.6*	-0.2	10.6	6.4	5.4	-3.8	1.1
Cc1cccc2cc(CN(CC(C)C)S(=O)(=O)c3ccccc3)c(=O)[nH]c12	1.1	0.0	-3.6	-1.1	-5.9	nt	nt
O=C(CSc1nc2ccccc2s1)Nc1ccc(Cl)c(C(=O)O)c1	-4.4	0.7	6.8	-1.6	-3.2	nt	nt
Cc1ccc(C)c(N2CCN(S(=O)(=O)c3ccc4[nH]c(=O)c(=O)[nH]c4c3)CC2)c1	16.6*	0.2	-5.6	-0.1	-0.3	-1.3	-4.1
O=C(NCc1ccco1)c1cccc(F)c1	10.5*	0.3	-4.8	-4.5	-6.3	-6.0	-1.5
CCOC(=O)C1(CCOC)CCN(C(=O)c2ccccc2-c2cccc(C)c2)CC1	7.2	-0.7	4.5	2.4	2.7	nt	nt
CN(C)S(=O)(=O)c1ccc(C(=O)NCCSc2ccc(Br)cc2)cc1	10.4*	1.1	6.9	4.2	3.7	-3.1	3.4
